{
  "source": "PubChem BioAssay (EPA / NIEHS)",
  "note": "Results filed as inconclusive are left out. Calls of active or inactive are those of the source. How the source made its calls: active means hit-call score of the fitted dose curve at least 0.9, where 1 is the maximum; inconclusive means response in the unintended direction; inactive means score below 0.9.",
  "data": [
    {"biological_target": "sheep Cyclooxygenase-2 (Cox2), PTGS2 (gene 443460) (UniProt P79208)", "sequence (P79208 whole entry, looked up)": "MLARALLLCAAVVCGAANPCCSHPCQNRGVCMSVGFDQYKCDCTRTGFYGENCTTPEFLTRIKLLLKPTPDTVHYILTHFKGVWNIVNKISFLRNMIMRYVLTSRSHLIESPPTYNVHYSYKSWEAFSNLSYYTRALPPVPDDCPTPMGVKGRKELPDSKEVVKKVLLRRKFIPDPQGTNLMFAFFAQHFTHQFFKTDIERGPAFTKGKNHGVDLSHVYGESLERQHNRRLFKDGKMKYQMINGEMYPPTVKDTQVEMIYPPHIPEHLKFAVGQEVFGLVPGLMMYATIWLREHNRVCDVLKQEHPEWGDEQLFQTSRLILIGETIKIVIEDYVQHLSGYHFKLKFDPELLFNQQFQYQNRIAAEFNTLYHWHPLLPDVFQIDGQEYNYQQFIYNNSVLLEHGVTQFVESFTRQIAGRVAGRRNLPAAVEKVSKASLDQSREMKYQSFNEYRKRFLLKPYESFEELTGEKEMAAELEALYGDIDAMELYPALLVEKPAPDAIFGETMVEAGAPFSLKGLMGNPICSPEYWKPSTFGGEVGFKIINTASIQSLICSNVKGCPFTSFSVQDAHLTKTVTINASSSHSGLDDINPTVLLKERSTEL", "assay": "NVS_ENZ_oCOX2: NovaScreen (NVS) Enzymatic Assay for sheep Cyclooxygenase-2 (Cox2) (AID 2283231)", "summary_of_the_method": "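Enzyme extracted from ovine placenta tested cell-free; activity read colorimetrically by absorbance 0.66 hour after dosing. Primary screen in duplicate at 25 uM; hits rerun as concentration series to 50 uM, loss of signal versus DMSO baseline.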", "values": [
      {"smiles": "C[C@](N)(Cc1ccc(O)c(O)c1)C(=O)O", "AC50": "6.83 µM (active)"},
      {"smiles": "CC(C)=CCC/C(C)=C\\CO", "AC50": "4.26 µM (active)"},
      {"smiles": "O=C(OC[C@H]1O[C@@H](OC(=O)c2cc(O)c(O)c(OC(=O)c3cc(O)c(O)c(O)c3)c2)[C@H](OC(=O)c2cc(O)c(O)c(OC(=O)c3cc(O)c(O)c(O)c3)c2)[C@@H](OC(=O)c2cc(O)c(O)c(OC(=O)c3cc(O)c(O)c(O)c3)c2)[C@@H]1OC(=O)c1cc(O)c(O)c(OC(=O)c2cc(O)c(O)c(O)c2)c1)c1cc(O)c(O)c(OC(=O)c2cc(O)c(O)c(O)c2)c1", "AC50": "2.87 µM (active)"},
      {"smiles": "CCCCCCc1ccc(O)cc1O", "AC50": "11 µM (active)"},
      {"smiles": "Cc1ccc(C)c(O)c1", "outcome": "inactive"}
    ]},
    {"biological_target": "rat Constitutive Nitric Oxide Synthase (CNOS), Nos1 (gene 24598) (UniProt P29476)", "sequence (P29476 whole entry, looked up)": "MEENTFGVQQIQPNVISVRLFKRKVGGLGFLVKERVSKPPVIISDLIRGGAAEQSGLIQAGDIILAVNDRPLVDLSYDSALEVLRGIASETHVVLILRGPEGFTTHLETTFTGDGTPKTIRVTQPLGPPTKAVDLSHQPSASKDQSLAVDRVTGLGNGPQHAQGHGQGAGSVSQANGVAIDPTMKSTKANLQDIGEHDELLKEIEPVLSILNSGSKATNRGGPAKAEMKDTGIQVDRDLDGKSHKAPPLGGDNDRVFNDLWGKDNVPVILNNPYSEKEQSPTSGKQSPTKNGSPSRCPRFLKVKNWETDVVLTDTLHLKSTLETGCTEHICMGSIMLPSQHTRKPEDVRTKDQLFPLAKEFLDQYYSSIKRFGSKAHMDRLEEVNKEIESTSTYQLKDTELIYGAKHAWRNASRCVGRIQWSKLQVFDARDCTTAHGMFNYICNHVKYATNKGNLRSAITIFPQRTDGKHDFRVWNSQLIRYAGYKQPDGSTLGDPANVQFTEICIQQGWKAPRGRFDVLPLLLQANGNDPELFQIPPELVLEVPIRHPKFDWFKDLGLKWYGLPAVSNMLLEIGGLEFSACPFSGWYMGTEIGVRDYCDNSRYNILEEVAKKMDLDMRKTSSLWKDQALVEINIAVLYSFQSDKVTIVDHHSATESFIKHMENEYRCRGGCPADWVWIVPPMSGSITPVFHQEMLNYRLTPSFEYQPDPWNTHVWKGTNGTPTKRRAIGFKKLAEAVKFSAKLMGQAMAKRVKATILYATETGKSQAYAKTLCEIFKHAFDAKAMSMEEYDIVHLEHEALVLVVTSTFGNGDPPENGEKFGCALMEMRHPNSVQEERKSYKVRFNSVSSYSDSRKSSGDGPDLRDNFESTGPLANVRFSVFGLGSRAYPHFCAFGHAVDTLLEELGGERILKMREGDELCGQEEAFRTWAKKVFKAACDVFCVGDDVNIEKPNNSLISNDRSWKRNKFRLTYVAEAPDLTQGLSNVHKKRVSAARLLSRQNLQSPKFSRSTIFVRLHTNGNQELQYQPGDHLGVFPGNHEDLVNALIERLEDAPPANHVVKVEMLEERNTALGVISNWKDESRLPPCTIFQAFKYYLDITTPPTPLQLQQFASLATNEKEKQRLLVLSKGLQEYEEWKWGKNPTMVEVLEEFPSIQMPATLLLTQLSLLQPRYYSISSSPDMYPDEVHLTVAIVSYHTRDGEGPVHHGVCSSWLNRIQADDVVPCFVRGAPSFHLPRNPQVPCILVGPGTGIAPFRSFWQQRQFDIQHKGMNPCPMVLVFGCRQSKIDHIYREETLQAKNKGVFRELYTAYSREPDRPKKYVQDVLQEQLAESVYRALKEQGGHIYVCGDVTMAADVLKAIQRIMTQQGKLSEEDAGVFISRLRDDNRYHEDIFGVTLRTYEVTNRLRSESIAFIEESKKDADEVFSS", "assay": "NVS_ENZ_rCNOS: NovaScreen (NVS) Enzymatic Assay for rat Constitutive Nitric Oxide Synthase (CNOS) (AID 2283236)", "summary_of_the_method": "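Single 25 uM duplicate screen, then concentration series to 50 uM for chemicals meeting threshold. Rat brain membrane-derived CNOS activity detected radiometrically by filtration and scintillation counting, 1 h after compound addition; DMSO as baseline.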", "values": [
      {"smiles": "CC/C(=C\\C(=N/O)C(N)=O)C(C)[N+](=O)[O-]", "note": "(stereo unspecified)", "outcome": "inactive"},
      {"smiles": "CC1(C)C(=O)N(Br)C(=O)N1Br", "AC50": "12.2 µM (active)"},
      {"smiles": "CC(C)=CCCC(C)CCO", "note": "(stereo unspecified)", "outcome": "inactive"},
      {"smiles": "CC1=CC(=O)CC(C)(C)C1", "outcome": "inactive"},
      {"smiles": "CC(C)=CCCC(C)=CC=O", "outcome": "inactive"}
    ]},
    {"biological_target": "sheep Cyclooxygenase-1 (Cox1), PTGS1 (gene 443551) (UniProt P05979)", "sequence (P05979 whole entry, looked up)": "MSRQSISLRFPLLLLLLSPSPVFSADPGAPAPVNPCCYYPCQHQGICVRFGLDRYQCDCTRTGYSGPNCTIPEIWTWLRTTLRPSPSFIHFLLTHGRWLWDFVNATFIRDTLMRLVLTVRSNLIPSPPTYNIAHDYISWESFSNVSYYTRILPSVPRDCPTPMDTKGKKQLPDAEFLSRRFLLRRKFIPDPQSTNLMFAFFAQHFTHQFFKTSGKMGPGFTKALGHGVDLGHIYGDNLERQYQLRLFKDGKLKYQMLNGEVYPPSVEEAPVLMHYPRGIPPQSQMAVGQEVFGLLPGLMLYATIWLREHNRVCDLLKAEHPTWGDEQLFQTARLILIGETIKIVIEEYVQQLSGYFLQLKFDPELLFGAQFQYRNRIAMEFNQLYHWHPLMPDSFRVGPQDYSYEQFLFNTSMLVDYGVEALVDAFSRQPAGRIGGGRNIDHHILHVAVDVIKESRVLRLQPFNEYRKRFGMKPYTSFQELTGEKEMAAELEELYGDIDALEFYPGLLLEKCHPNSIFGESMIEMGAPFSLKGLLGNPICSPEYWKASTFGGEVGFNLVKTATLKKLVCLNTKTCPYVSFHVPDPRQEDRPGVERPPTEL", "assay": "NVS_ENZ_oCOX1: NovaScreen (NVS) Enzymatic Assay for sheep Cyclooxygenase-1 (Cox1) (AID 2283239);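 further: actives reduce cyclooxygenase activity so potencies are for inhibitors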", "summary_of_the_method": "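COX1 from ovine seminal vesicles, activity read colorimetrically about 0.66 h after dosing. Primary screen in duplicate at 25 uM; actives retested in concentration series; loss of signal fitted versus DMSO.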", "values": [
      {"smiles": "O=C1OC(=O)C2C3C=CC(C3)C12", "note": "(stereo unspecified)", "outcome": "inactive"},
      {"smiles": "Oc1ccc2c(c1)-c1ccccc1C2", "outcome": "inactive"},
      {"smiles": "C[C@](N)(Cc1ccc(O)c(O)c1)C(=O)O", "AC50": "2.33 µM (active)"},
      {"smiles": "Nc1nc2ncc(CNc3ccc(C(=O)N[C@@H](CCC(=O)O)C(=O)O)cc3)nc2c(=O)[nH]1", "AC50": "11 µM (active)"},
      {"smiles": "CCc1cc(SCc2sc(-c3ccc(C(F)(F)F)cc3)nc2CN2CCN(c3ccc(OC)cc3)CC2)ccc1OCC(=O)O", "outcome": "inactive"},
      {"smiles": "CC(C)=CCCC(C)CCO", "note": "(stereo unspecified)", "AC50": "21.6 µM (active)"},
      {"smiles": "CC(C)=CCC/C(C)=C\\CO", "AC50": "25 µM (active)"},
      {"smiles": "O=C(OC[C@H]1O[C@@H](OC(=O)c2cc(O)c(O)c(OC(=O)c3cc(O)c(O)c(O)c3)c2)[C@H](OC(=O)c2cc(O)c(O)c(OC(=O)c3cc(O)c(O)c(O)c3)c2)[C@@H](OC(=O)c2cc(O)c(O)c(OC(=O)c3cc(O)c(O)c(O)c3)c2)[C@@H]1OC(=O)c1cc(O)c(O)c(OC(=O)c2cc(O)c(O)c(O)c2)c1)c1cc(O)c(O)c(OC(=O)c2cc(O)c(O)c(O)c2)c1", "AC50": "4.31 µM (active)"},
      {"smiles": "COCCOCCOCCOC", "outcome": "inactive"},
      {"smiles": "CCCCCCc1ccc(O)cc1O", "AC50": "5.25 µM (active)"},
      {"smiles": "Cc1ccc(C)c(O)c1", "outcome": "inactive"}
    ]}
  ]
}
